Epigenetic derep: epigenetic control regulation, reporter derepression; murine LDR cells, GFP reporter derepression, 30 h; Potency, µM (titrated, usually from 53.9 µM), for inactives: top-dose GFP activation, most hits filed as activators; 0.2% of 280,000 active; further: % of control where 0% means no effect; nearly all actives have a fitted effect of over 60% in size
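Murine LDR cells bearing a silenced CMV-driven GFP reporter were exposed to compound for 30 h at 37 C. After PBS washes, GFP-positive cells (20-120 um objects) counted by laser-scanning microplate cytometry.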
GCN5L2 inh: blocks human GCN5L2 histone acetyltransferase; Q92830; 0.21% of 390,000 active; Potency, µM (highest dose often 58.9 µM), inactives show at the top dose activity change, negative = inhibition, most hits filed as inhibitors; GCN5L2 HAT assay, ThioGlo1 CoA-SH fluorescence; further: on the % scale 0 is the no-effect control and ±100 the full control effect
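Compounds, pin-transferred from DMSO stocks, meet 20nM GCN5L2 for 15 min before the reaction begins with H3(1-25) peptide (75uM) and acetyl-CoA (70uM). Thiol-reactive ThioGlo1 reports CoA release over 20 min at room temperature.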
IMPase Li inh: cell-permeable IMPase inhibitors with lithium potentiation. CHO-M1 cells, IP1 TR-FRET (IP-One), carbachol + lithium. Potency, µM (doses to about 59.4 µM), for the others: at the top dose activity, negative = IMPase inhibition, usual class: inhibitors. 0.35% of 210,000 active;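 further: IP1 builds up when IMPase is blocked and the TR-FRET signal falls; plate controls were basal vehicle for no effect and high inhibitor control for full effect; nearly all actives have a fitted effect of over 50% in size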
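Concentration–response in CHO-M1 cells, lithium-potentiated; 30 min at 37C. IP1 detected by competitive TR-FRET after 10 min lysis at RT. Hill-fitted AC50.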
JMJD2E inh: inhibitors of human JMJD2E histone demethylase | 1.6% of 230,000 active | Potency, µM (doses to about 57.1 µM), inactives show top-dose activity change, negative = inhibition, most hits filed as inhibitors | JMJD2E catalytic domain, FDH-coupled NADH fluorescence (FDH is formaldehyde dehydrogenase);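 further: 0% = wells with enzyme and -100% = buffer wells without enzyme; nearly all actives have a fitted effect of over 50% in size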
Target sequence (B2RXH2 1-337 limits assumed): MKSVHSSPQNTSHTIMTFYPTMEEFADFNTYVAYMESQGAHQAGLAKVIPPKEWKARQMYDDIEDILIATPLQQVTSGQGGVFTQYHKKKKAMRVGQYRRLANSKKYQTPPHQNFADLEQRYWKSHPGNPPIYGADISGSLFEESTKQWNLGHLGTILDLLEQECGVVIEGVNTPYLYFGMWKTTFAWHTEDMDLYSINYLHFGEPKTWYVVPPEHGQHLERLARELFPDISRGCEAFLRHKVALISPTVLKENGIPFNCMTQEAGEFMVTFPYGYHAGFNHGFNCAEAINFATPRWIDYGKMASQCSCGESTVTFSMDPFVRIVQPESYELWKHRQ
NPSR antagonist: antagonists of human neuropeptide S receptor cAMP signaling. Q6W5P4. AID 1461. 1% of 220,000 active. Potency, µM (top dose mostly 38.3 µM), for inactives: at the highest dose activity change, negative = inhibition, usual class: inhibitors. CHO-NPSR cells, cAMP TR-FRET, antagonist mode; further: on the % scale 0 is the no-effect control and ±100 the full control effect; nearly all actives have a fitted effect of over 50% in size
Target sequence (Q6W5P4 whole entry, looked up): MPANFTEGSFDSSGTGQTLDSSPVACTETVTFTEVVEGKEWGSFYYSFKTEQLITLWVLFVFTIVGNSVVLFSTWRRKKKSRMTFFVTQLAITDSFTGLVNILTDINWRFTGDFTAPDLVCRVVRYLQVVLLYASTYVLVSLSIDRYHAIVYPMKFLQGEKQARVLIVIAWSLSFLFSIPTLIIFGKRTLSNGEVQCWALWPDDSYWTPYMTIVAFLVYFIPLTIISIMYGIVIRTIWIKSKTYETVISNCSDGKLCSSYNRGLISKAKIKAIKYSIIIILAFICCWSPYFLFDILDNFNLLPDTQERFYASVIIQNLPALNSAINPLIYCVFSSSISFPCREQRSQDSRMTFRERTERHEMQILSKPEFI
Sfp PPTase inh: inhibitors of Bacillus subtilis Sfp phosphopantetheinyl transferase; 3.5% of 310,000 active; AID 1490; Q9F4F7; Potency, µM, for the others: largest response in the series, negative = inhibition, actives largely listed as inhibitors; Biochemical Sfp PPTase activity, qHTS;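 further: the enzyme is Sfp with the accession as filed and its product quenches rhodamine fluorescence; 0% = enzyme reaction without inhibitor and -100% = no enzyme wells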
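After 15 min at room temperature with compound, 15 nM Sfp received 5 uM rhodamine-CoA plus 12.5 uM BHQ-2-ybbR (50 mM Hepes pH 7.6, 10 mM MgCl2). Rate came from the fluorescence difference over 30 min, ex 525/em 598 nm.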
Active calls of the source: *; ? = inconclusive; / = not tested or not shown; ! = not confirmed by another sample; [ ] = remark or other dose. Hits are enriched below; roughly 3.6% of the tested compounds scored in any of these assays. Unless noted, the call rests on the fitted dose curve; in most records, active means well fitted curve in the direction sought with a large enough effect; inconclusive means small, poorly fitted or top-dose-only effect, or another doubt; inactive means no such curve, though single readings can be large; an effect the other way counts as inactive or inconclusive. Potency means the concentration at half of the fitted maximal effect.

SMILES	Epigenetic derep	GCN5L2 inh	IMPase Li inh	JMJD2E inh	NPSR antagonist	Sfp PPTase inh
CCOC(=O)Cc1csc(NC(=O)NC2(C(F)(F)F)Oc3cc(Cl)c(Cl)cc3O2)n1	2.8%	-1.8%	11.7%[38.3 µM]	28.2µM*	3.9%[46.1 µM]	?
COc1cc(/C=C2\SC(c3ccc(C)cc3)=NC2=O)ccc1O	0.0%	?	28.1%	-3.6%	-19.8%[46.1 µM]	22.4µM*
COc1cc([N+](=O)[O-])cc(/C=N/NC(=O)C(C)Nc2cccc3ccccc23)c1O (stereo unspecified)	-1.1%	-3.5%	-1.8%	4.47µM*	-15.1%	4.1%
Cc1[nH]nc2c1C(c1ccc(-c3ccccc3C#N)o1)C(C#N)=C(N)O2 (stereo unspecified)	?	-4.1%	/	?	-1.7%[46.1 µM]	22.4µM*
CCOc1ccccc1CNC(=O)c1cnn(-c2ccc(C)cc2)c1-n1cccc1	-4.3%	-8.7%	/	/	/	/
Nc1ccc(N2CCCCC2)cc1N1CCCCC1	-1.8%	-5.1%	-2.6%[38.3 µM]	-12.4%	-8.1%[46.1 µM]	31.6µM*
Nc1nc2c(c(=O)[nH]1)C(c1cccc3ccccc13)C1=C(N2)c2ccccc2C1=O (stereo unspecified)	2.4%	-6.7%	1.2%	-7.5%	-10.7%	56.2µM*
CCOC(=O)C1=C(C)N(c2ccc(OCC)cc2)C(=O)/C1=C\c1ccco1	-2.5%	-7.1%	2.1%	-6.8%	-49.7%	50.1µM*
CC(C)N(CC#CCC(O)(c1ccccc1)C1CCCC1)CCO (stereo unspecified)	-5.0%	21.5%	18.7%	-2.9%	-1.4%	20µM*
C[C@H]1c2cccc(O)c2C(=O)C2C(=O)C3(O)C(=O)C(C(N)=O)C(=O)[C@@H](N(C)C)[C@@H]3[C@@H](O)[C@@H]21 (stereo partly specified)	/	-5.2%	/	/	/	/
Cc1cc(C)nc(SC(C(=O)O)c2ccccc2)n1 (stereo unspecified)	1.0%	0.1%	-0.2%	-0.4%	19.8%	11.0%
COc1cc(/C=N/N=C(N)N)ccc1OCc1ccc(Cl)cc1	-1.3%	1.5%	8.8%	-9.7%	-22.5%	15.8µM*
NC(N)=NC(N)=Nc1c(F)c(F)c(F)c(F)c1F	/	/	-1.0%	/	/	/
CCCCCc1cc(=O)oc2c(C(CCN3CCCC(C)C3)c3ccc4c(c3)OCO4)c(OC)cc(OC)c12 (stereo unspecified)	2.6%	-24.6%	/	10.1%	?	0.4%
CC(=O)Nc1ncc2c(n1)CC(c1ccco1)CC2=O (stereo unspecified)	-3.2%	-3.0%	18.7%[38.3 µM]	-26.9%	7.9%[46.1 µM]	-9.8%
CC1(C)C(=O)C(c2ccccc2)=C2CN3C(=O)N(CCc4ccccc4)C(=O)C3(Cc3ccc(C(F)(F)F)cc3)C=C21 (stereo unspecified)	2.0%	/	0.2%	-14.8%	/	29.0%
C=Cc1ccc(Cn2c(C(=O)O)c(CNCc3ccccc3)c3ccc(OC)cc32)cc1	-2.4%	31.6µM*	/	/	/	/
COc1ccc(/C=C2\CCC(C3CCCC3)C2=O)cc1Cn1cccn1 (stereo unspecified)	-1.0%	-9.6%	14.8%	1.1%	-45.5%	?
O=S(=O)(c1ccc(Cl)cc1)c1nc(-c2cccs2)oc1N1CCCCC1	-0.1%	-10.7%	/	/	/	/
C=CCn1c(SCC(=O)NCCCC)nc2scc(-c3ccco3)c2c1=O	3.5%	-16.8%	3.6%	-14.1%	-11.8%[46.1 µM]	20µM*
O=C1NC(=O)[C@@H]2C3c4ccccc4C=CN3[C@H](C(=O)c3cccs3)[C@H]12 (stereo partly specified)	-1.6%	-5.0%	-0.1%[38.3 µM]	?	-15.1%[46.1 µM]	79.4µM*
O=C(O)c1ccc(-n2c(-c3cc(C4CC4)[nH]n3)n[nH]c2=S)cc1	3.0%	-6.7%	/	-4.5%	17.8%	56.2µM*
COC(=O)C1=C(C(=O)OC)[C@@H]2N(C)c3ccc(OC)cc3[C@@]23C[C@@H](C(=O)OC)N(S(=O)(=O)c2ccc(C)cc2)C3=N1	/	/	-7.1%	9.6%[11.4 µM]	/	6.2%
COc1nc(N2CCCCCC2)nc(N2CCCCCC2)n1	-1.0%	2.0%	20.0%[38.3 µM]	9.9%	-22.4%[46.1 µM]	-6.7%
O=C(Nc1ccc(Br)cc1)c1cc(Br)c(Br)s1	/	-13.9%	/	/	/	3.1%
SMILES	Epigenetic derep	GCN5L2 inh	IMPase Li inh	JMJD2E inh	NPSR antagonist	Sfp PPTase inh
COc1ccc(NC(=O)C(=O)NCC(c2cccnc2)N2CCc3ccccc3C2)cc1 (stereo unspecified)	0.0%	-12.0%	/	/	/	/
COCCCNC(=O)c1ccccc1Oc1ccccc1	-0.9%	-1.9%	-8.6%[38.3 µM]	6.2%	-13.2%[46.1 µM]	30.6%
CCN1C(=O)[C@H]2[C@H]3[C@H](O)[C@H](O)C/C(=N/O[C@@H](C)c4cn([C@H](CO)Cc5ccccc5)nn4)[C@@H]3CC[C@@H]2C1=O	0.8%[10.1 µM]	/	/	/	/	14.9%
C=CCNc1nnc(SC2CC(=O)N(c3ccc(OCCC)cc3)C2=O)s1 (stereo unspecified)	-1.0%	-12.0%	23.8%[38.3 µM]	-13.5%	-1.6%[46.1 µM]	50.1µM*
O=C(O)c1ccc(-n2c(-c3ccccc3)n[nH]c2=S)cc1	-2.9%	-2.5%	-9.2%[38.3 µM]	?	12.6%[46.1 µM]	79.4µM*
COc1c(Br)cc(/C=N/n2c(-c3ccccc3)n[nH]c2=S)c(O)c1Br	/	?	/	/	/	50.1µM*
CN1C=C/C(=C\c2cc[n+](C)c3ccccc23)c2ccccc21	-0.3%	-5.8%	159.0%	3.98µM*	12.6µM*	9.7%
COc1cccc(CN2CCN(Cc3cc(OC)c(OC)c(OC)c3)CC2)c1OC	/	4.2%	/	/	/	-19.9%
COCCn1c(C)cc(O)c(C(c2ccccc2)N2CCC(C)CC2)c1=O (stereo unspecified)	-4.2%	-8.1%	/	/	/	/
Cc1ccc(CSCC(=O)N2CCN(c3ccccc3F)CC2)cc1	-2.4%	-18.4%	/	/	/	/
C=CCn1c(SCC(C)=O)nc2scc(-c3ccc(C)o3)c2c1=O	/	-17.6%	/	/	/	50.1µM*
O=c1n(Cc2cc3c(cc2Cl)OCO3)c(=O)n2n1CC[C@H]1/C(=N\OCc3ccccc3)[C@H]3O[C@@H]3[C@@H](O)[C@@H]12	0.0%[10.1 µM]	/	/	/	/	17.7%
O=S(=O)(Nc1nccs1)c1ccc(Br)cc1	0.0%	-2.7%	3.1%	5.5%	-7.5%	26.7%
CSCC[C@H](NC(=O)CN)C(=O)N[C@@H](CC(=O)O)C(=O)N[C@@H](CO)C(=O)N[C@@H](CC(C)C)C(=O)N[C@@H](C)C(=O)N[C@@H](Cc1ccccc1)C(=O)N[C@@H](CO)C(=O)NCC(=O)NCC(=O)N[C@@H](CC(C)C)C(N)=O	/	-11.7%	/	/	/	11.1%
COc1ccc(NC(=O)c2cc(S(=O)(=O)N3CCCCCC3)cn2C)cc1Cl	?	-1.8%	/	/	/	/
Cc1ccc(-c2csc(NC(=O)/C=C/c3ccco3)c2C(=O)O)cc1	1.6%	-22.3%	4.1%	?	-33.5%	28.2µM*
COC(=O)Cc1[nH]n(-c2nc3ccccc3s2)c(=O)c1C(C)=O	-1.0%	4.7%	15.5%[38.3 µM]	?	-4.3%[46.1 µM]	79.4µM*
CC(=O)Nc1nc2cc(N)ccc2s1	/	1.3%	/	/	/	/
Cc1ccc(-c2nn3c(C)nnc3s2)cc1NC(=O)c1ccc(Br)o1	1.0%	-5.6%	14.6%[38.3 µM]	6.7%	2.5%[46.1 µM]	-2.8%
Nc1c(C(=O)NCc2ccco2)c2nc3ccccc3nc2n1CCc1ccccc1	-2.2%	?	-0.9%	?	-51.6%	50.1µM*
CCc1c(C)nc2nncn2c1Nc1ccc(C)c(F)c1	-1.8%	-9.2%	/	/	/	/
COc1ccc(C(c2nnnn2CCc2ccccc2)N2CCN(C)CC2)cc1OC (stereo unspecified)	0.0%	-0.9%	22.7%[38.3 µM]	9.2%	-4.4%[46.1 µM]	0.7%
Cc1nnc(NC(=O)CSc2ccc(-c3ccc(Cl)cc3)nn2)s1	0.0%	1.1%	-11.8%	?	-11.8%	-6.0%

Screens from PubChem BioAssay.
